According to the supplement of paper PMC6411743:
± gives the standard deviation of the averaged measurements. Of roughly 5,400 targets only a part is listed; those with the largest changes were picked by preference.

Compound: Nc1nc2c(ncn2[C@@H]2O[C@H](COP(=O)(O)OP(=O)(O)OP(=O)(O)O)[C@@H](O)[C@H]2O)c(=O)[nH]1 [guanosine triphosphate]
Assay: NP40-soluble protein abundance relative to vehicle (solubility fold change) (ratio); higher = more soluble protein in presence of GTP
Procedure: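 Solubility proteome profiling in Jurkat crude lysate. Lysate was treated with Mg-GTP (0.1-10 mM) for 10 min at room temperature and 3 min at 37 °C, then solubilised with 0.8% NP40 and benzonase, followed by ultracentrifugation. Proteins were quantified by TMT10 LC-MS/MS; the value is the NP40-soluble abundance relative to the NP40-processed vehicle, from 3 independent experiments.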

Sequence of UniProt Q96FJ2 (Q96FJ2 whole entry): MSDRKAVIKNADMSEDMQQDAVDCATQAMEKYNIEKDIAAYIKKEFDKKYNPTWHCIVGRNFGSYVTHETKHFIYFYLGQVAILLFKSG
Sequence of UniProt Q9H944 (Q9H944 whole entry, one chain of several): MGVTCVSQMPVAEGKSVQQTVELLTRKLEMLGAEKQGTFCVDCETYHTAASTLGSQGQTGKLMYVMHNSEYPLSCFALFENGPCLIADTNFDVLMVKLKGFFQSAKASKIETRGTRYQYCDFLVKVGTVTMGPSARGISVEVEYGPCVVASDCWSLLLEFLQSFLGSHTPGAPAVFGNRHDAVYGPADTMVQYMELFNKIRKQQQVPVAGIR
Sequence of UniProt Q9P287 (Q9P287 whole entry): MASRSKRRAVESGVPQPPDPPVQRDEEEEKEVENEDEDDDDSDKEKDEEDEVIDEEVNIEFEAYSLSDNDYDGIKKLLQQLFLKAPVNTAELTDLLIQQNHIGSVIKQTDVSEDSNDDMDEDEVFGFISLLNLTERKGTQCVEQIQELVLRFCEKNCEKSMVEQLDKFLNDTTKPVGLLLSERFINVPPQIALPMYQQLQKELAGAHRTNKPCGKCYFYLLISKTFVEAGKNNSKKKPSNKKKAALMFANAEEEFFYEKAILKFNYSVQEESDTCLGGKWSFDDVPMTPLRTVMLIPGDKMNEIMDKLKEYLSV
Sequence of UniProt Q9BTT4 (Q9BTT4 whole entry): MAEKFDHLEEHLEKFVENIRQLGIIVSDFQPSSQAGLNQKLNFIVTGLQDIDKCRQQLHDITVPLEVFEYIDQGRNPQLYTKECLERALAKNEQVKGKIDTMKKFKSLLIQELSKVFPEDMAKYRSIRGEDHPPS
Sequence of UniProt Q9HCD5 (Q9HCD5 whole entry): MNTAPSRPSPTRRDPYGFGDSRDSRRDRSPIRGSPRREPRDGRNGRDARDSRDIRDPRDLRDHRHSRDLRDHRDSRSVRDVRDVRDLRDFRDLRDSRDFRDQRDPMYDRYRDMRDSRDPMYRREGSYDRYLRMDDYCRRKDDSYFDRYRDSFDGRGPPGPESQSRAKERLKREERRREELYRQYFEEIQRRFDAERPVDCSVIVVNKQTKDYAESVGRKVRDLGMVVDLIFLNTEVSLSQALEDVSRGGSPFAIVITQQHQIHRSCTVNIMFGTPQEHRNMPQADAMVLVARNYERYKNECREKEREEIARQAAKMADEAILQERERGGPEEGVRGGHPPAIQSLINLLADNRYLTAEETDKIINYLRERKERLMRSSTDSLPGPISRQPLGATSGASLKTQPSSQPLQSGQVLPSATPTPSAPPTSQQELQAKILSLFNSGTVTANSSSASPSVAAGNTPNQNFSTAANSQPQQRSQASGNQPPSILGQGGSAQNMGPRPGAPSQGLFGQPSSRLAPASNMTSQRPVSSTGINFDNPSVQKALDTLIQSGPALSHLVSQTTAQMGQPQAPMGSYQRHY

Target	NP40-soluble protein abundance (concentration: 0.1mM)	NP40-soluble protein abundance (concentration: 0.5mM)	NP40-soluble protein abundance (concentration: 1mM)	NP40-soluble protein abundance (concentration: 2mM)	NP40-soluble protein abundance (concentration: 4mM)	NP40-soluble protein abundance (concentration: 6mM)	NP40-soluble protein abundance (concentration: 8mM)	NP40-soluble protein abundance (concentration: 10mM)
NCOA5 (UniProt Q9HCD5)	1.03 ± 0.053	1 ± 0.028	1.084 ± 0.0085	1.22 ± 0.043	1.58 ± 0.053	1.81 ± 0.059	2.15 ± 0.18	2.4 ± 0.19
UniProt Q9H944|B7ZBQ3	1 ± 0.046	1.01 ± 0.05	0.928 ± 0.034	0.984 ± 0.019	0.976 ± 0.025	0.986 ± 0.029	0.9381 ± 0.0083	0.934 ± 0.029
UniProt Q96FJ2	0.875 ± 0.063	0.83 ± 0.033	1.07 ± 0.12	1.06 ± 0.081	1.18 ± 0.1	1.03 ± 0.11	1.05 ± 0.087	1.18 ± 0.17
UniProt Q9P287|Q9P287-2	1.03 ± 0.026	0.973 ± 0.032	0.971 ± 0.066	0.953 ± 0.059	0.99 ± 0.083	0.913 ± 0.069	0.943 ± 0.058	0.946 ± 0.075
MED10 (UniProt Q9BTT4)	1.01 ± 0.2	1.03 ± 0.098	0.973 ± 0.028	1.07 ± 0.11	0.95 ± 0.094	1.08 ± 0.05	0.968 ± 0.092	1.07 ± 0.038
